What was measured:
Conditions in all cases: concentration: 1 μM, replicates: in singlicate; n = 1
DCAMKL2 = system: T1, DCAMKL2
T1 construct: gene DCLK2

DCAMKL3 = system: T2, DCAMKL3
T2 construct: gene DCLK3

DDR1 = system: DDR1
DDR2 = system: DDR2
DLK = system: T3, DLK
T3 construct: gene MAP3K12

DMPK2 = system: T4, DMPK2
T4 construct: gene CDC42BPG

DMPK = system: DMPK
DRAK1 = system: T5, DRAK1
T5 construct: gene STK17A

DRAK2 = system: T6, DRAK2
T6 construct: gene STK17B

DYRK1A = system: DYRK1A
DYRK1B = system: DYRK1B
DYRK2 = system: DYRK2
EGFR = system: EGFR
EIF2AK1 = system: EIF2AK1
EPHA1 = system: EPHA1
EPHA2 = system: EPHA2
EPHA3 = system: EPHA3
EPHA4 = system: EPHA4
EPHA5 = system: EPHA5
EPHA6 = system: EPHA6
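Also: KINOMEscan kinase panel screen.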

With `Cn1cc(-c2ccc3c(c2)CCN3C(=O)Cc2cc(F)cc(F)c2F)c2c(N)ncnc21` [GSK2634140] the “%Inh” value (DCAMKL2) was 0%, the “%Inh” value (DCAMKL3) was 0% and the “%Inh” value (DDR1) was 72%. The “%Inh” value (DDR2) was 27%, the “%Inh” value (DLK) was 31% and the “%Inh” value (DMPK2) was 56%. For the same molecule, the “%Inh” value (DMPK) was 0%, the “%Inh” value (DRAK1) was 0% and the “%Inh” value (DRAK2) was 0%. For the same molecule, the “%Inh” value (DYRK1A) was 16%, the “%Inh” value (DYRK1B) was 4% and the “%Inh” value (DYRK2) was 5%. The “%Inh” value (EGFR) was 16%, the “%Inh” value (EIF2AK1) was 80% and the “%Inh” value (EPHA1) was 4%. For the same molecule, the “%Inh” value (EPHA2) was 9%, the “%Inh” value (EPHA3) was 0% and the “%Inh” value (EPHA4) was 6%. The “%Inh” value (EPHA5) was 0% and the “%Inh” value (EPHA6) was 1%.

With `Fc1cc(Cl)ccc1Nc1ccnc2cc(-c3ccc(CN4CCSCC4)o3)ccc12` [GW560106] the “%Inh” value (DCAMKL2) was 0%, the “%Inh” value (DCAMKL3) was 42% and the “%Inh” value (DDR1) was 96.1%. For the same molecule, the “%Inh” value (DDR2) was 69%, the “%Inh” value (DLK) was 46% and the “%Inh” value (DMPK2) was 0%. The “%Inh” value (DMPK) was 8%, the “%Inh” value (DRAK1) was 23% and the “%Inh” value (DRAK2) was 0%. The “%Inh” value (DYRK1A) was 0%, the “%Inh” value (DYRK1B) was 0% and the “%Inh” value (DYRK2) was 13%. The “%Inh” value (EGFR) was 71%, the “%Inh” value (EIF2AK1) was 0% and the “%Inh” value (EPHA1) was 91.1%. For the same molecule, the “%Inh” value (EPHA2) was 31%, the “%Inh” value (EPHA3) was 19% and the “%Inh” value (EPHA4) was 10%. The “%Inh” value (EPHA5) was 0% and the “%Inh” value (EPHA6) was 52%.

`COc1cccc(C2=C(Nc3cccc(O)c3)C(=O)NC2=O)c1` [SB-390771] was tested, and the “%Inh” value (DCAMKL2) was 0%, the “%Inh” value (DCAMKL3) was 31% and the “%Inh” value (DDR1) was 0%. The “%Inh” value (DDR2) was 17%, the “%Inh” value (DLK) was 26% and the “%Inh” value (DMPK2) was 0%. The “%Inh” value (DMPK) was 0%, the “%Inh” value (DRAK1) was 0% and the “%Inh” value (DRAK2) was 0%. The “%Inh” value (DYRK1A) was 57%, the “%Inh” value (DYRK1B) was 24% and the “%Inh” value (DYRK2) was 9%. The “%Inh” value (EGFR) was 41%, the “%Inh” value (EIF2AK1) was 3% and the “%Inh” value (EPHA1) was 0%. The “%Inh” value (EPHA2) was 29%, the “%Inh” value (EPHA3) was 0% and the “%Inh” value (EPHA4) was 27%. For the same molecule, the “%Inh” value (EPHA5) was 0% and the “%Inh” value (EPHA6) was 24%.

For `CC(C)c1nc(-c2cccc(NS(=O)(=O)c3c(F)cccc3F)c2)c(-c2ccnc(Nc3ccc(N4CCOCC4)nc3)n2)s1.Cl` [GSK1723980], the “%Inh” value (DCAMKL2) was 13%, the “%Inh” value (DCAMKL3) was 10% and the “%Inh” value (DDR1) was 94.9%. The “%Inh” value (DDR2) was 42%, the “%Inh” value (DLK) was 74% and the “%Inh” value (DMPK2) was 11%. For the same molecule, the “%Inh” value (DMPK) was 0%, the “%Inh” value (DRAK1) was 0% and the “%Inh” value (DRAK2) was 0%. For the same molecule, the “%Inh” value (DYRK1A) was 39%, the “%Inh” value (DYRK1B) was 0% and the “%Inh” value (DYRK2) was 18%. The “%Inh” value (EGFR) was 99.1%, the “%Inh” value (EIF2AK1) was 66% and the “%Inh” value (EPHA1) was 97.7%. For the same molecule, the “%Inh” value (EPHA2) was 0%, the “%Inh” value (EPHA3) was 18% and the “%Inh” value (EPHA4) was 27%. The “%Inh” value (EPHA5) was 0% and the “%Inh” value (EPHA6) was 77%.

`Cc1ccc(-c2ccc3occ(-c4ccc(S(C)=O)cc4)c3c2)nn1` (centres unmarked) was tested, and the “%Inh” value (DCAMKL2) was 0%, the “%Inh” value (DCAMKL3) was 21% and the “%Inh” value (DDR1) was 0%. The “%Inh” value (DDR2) was 16%, the “%Inh” value (DLK) was 0% and the “%Inh” value (DMPK2) was 0%. For the same molecule, the “%Inh” value (DMPK) was 8%, the “%Inh” value (DRAK1) was 10% and the “%Inh” value (DRAK2) was 22%. For the same molecule, the “%Inh” value (DYRK1A) was 0%, the “%Inh” value (DYRK1B) was 33% and the “%Inh” value (DYRK2) was 0%. The “%Inh” value (EGFR) was 0%, the “%Inh” value (EIF2AK1) was 0% and the “%Inh” value (EPHA1) was 0%. For the same molecule, the “%Inh” value (EPHA2) was 4%, the “%Inh” value (EPHA3) was 6% and the “%Inh” value (EPHA4) was 11%. The “%Inh” value (EPHA5) was 0% and the “%Inh” value (EPHA6) was 21%.

With `Cc1cc(-c2c(-c3ccc(F)cc3)ncn2CCCN2CCOCC2)nc(N)n1` [SB-222517] the “%Inh” value (DCAMKL2) was 2%, the “%Inh” value (DCAMKL3) was 0% and the “%Inh” value (DDR1) was 0%. The “%Inh” value (DDR2) was 21%, the “%Inh” value (DLK) was 0% and the “%Inh” value (DMPK2) was 0%. The “%Inh” value (DMPK) was 16%, the “%Inh” value (DRAK1) was 13% and the “%Inh” value (DRAK2) was 15%. For the same molecule, the “%Inh” value (DYRK1A) was 0%, the “%Inh” value (DYRK1B) was 20% and the “%Inh” value (DYRK2) was 34%. For the same molecule, the “%Inh” value (EGFR) was 0%, the “%Inh” value (EIF2AK1) was 0% and the “%Inh” value (EPHA1) was 0%. The “%Inh” value (EPHA2) was 0%, the “%Inh” value (EPHA3) was 0% and the “%Inh” value (EPHA4) was 20%. The “%Inh” value (EPHA5) was 9% and the “%Inh” value (EPHA6) was 30%.

With `CN(C)c1ncnc2nc[nH]c12` [SKF-31736] the “%Inh” value (DCAMKL2) was 0%, the “%Inh” value (DCAMKL3) was 0% and the “%Inh” value (DDR1) was 0%. The “%Inh” value (DDR2) was 35%, the “%Inh” value (DLK) was 12% and the “%Inh” value (DMPK2) was 0%. The “%Inh” value (DMPK) was 2%, the “%Inh” value (DRAK1) was 0% and the “%Inh” value (DRAK2) was 0%. The “%Inh” value (DYRK1A) was 0%, the “%Inh” value (DYRK1B) was 39% and the “%Inh” value (DYRK2) was 23%. The “%Inh” value (EGFR) was 0%, the “%Inh” value (EIF2AK1) was 0% and the “%Inh” value (EPHA1) was 0%. For the same molecule, the “%Inh” value (EPHA2) was 0%, the “%Inh” value (EPHA3) was 8% and the “%Inh” value (EPHA4) was 0%. For the same molecule, the “%Inh” value (EPHA5) was 0% and the “%Inh” value (EPHA6) was 0%.

For `Cc1ccc(NC(=O)c2cccc(N3CCCCC3)c2)cc1-c1ccc(C(=O)NCC2CC2)cc1` [GSK1917008], the “%Inh” value (DCAMKL2) was 19%, the “%Inh” value (DCAMKL3) was 0% and the “%Inh” value (DDR1) was 100%. For the same molecule, the “%Inh” value (DDR2) was 64%, the “%Inh” value (DLK) was 8% and the “%Inh” value (DMPK2) was 100%. The “%Inh” value (DMPK) was 3%, the “%Inh” value (DRAK1) was 0% and the “%Inh” value (DRAK2) was 9%. For the same molecule, the “%Inh” value (DYRK1A) was 27%, the “%Inh” value (DYRK1B) was 0% and the “%Inh” value (DYRK2) was 18%. For the same molecule, the “%Inh” value (EGFR) was 35%, the “%Inh” value (EIF2AK1) was 8% and the “%Inh” value (EPHA1) was 18%. For the same molecule, the “%Inh” value (EPHA2) was 33%, the “%Inh” value (EPHA3) was 4% and the “%Inh” value (EPHA4) was 37%. For the same molecule, the “%Inh” value (EPHA5) was 3% and the “%Inh” value (EPHA6) was 34%.

For `COc1cccc2c(-c3ccncc3)c(-c3ccc(F)cc3)nn12` [GW468513], the “%Inh” value (DCAMKL2) was 0%, the “%Inh” value (DCAMKL3) was 0% and the “%Inh” value (DDR1) was 96.2%. The “%Inh” value (DDR2) was 90%, the “%Inh” value (DLK) was 46% and the “%Inh” value (DMPK2) was 98.9%. For the same molecule, the “%Inh” value (DMPK) was 0%, the “%Inh” value (DRAK1) was 0% and the “%Inh” value (DRAK2) was 0%. The “%Inh” value (DYRK1A) was 15%, the “%Inh” value (DYRK1B) was 0% and the “%Inh” value (DYRK2) was 0%. For the same molecule, the “%Inh” value (EGFR) was 71%, the “%Inh” value (EIF2AK1) was 0% and the “%Inh” value (EPHA1) was 5%. The “%Inh” value (EPHA2) was 17%, the “%Inh” value (EPHA3) was 0% and the “%Inh” value (EPHA4) was 18%. For the same molecule, the “%Inh” value (EPHA5) was 0% and the “%Inh” value (EPHA6) was 41%.

For `Cc1ccc(O)cc1Nc1ccnc2ccc(C(C)(C)C)cc12` [GW856805], the “%Inh” value (DCAMKL2) was 18%, the “%Inh” value (DCAMKL3) was 0% and the “%Inh” value (DDR1) was 40%. The “%Inh” value (DDR2) was 60%, the “%Inh” value (DLK) was 0% and the “%Inh” value (DMPK2) was 5%. For the same molecule, the “%Inh” value (DMPK) was 3%, the “%Inh” value (DRAK1) was 12% and the “%Inh” value (DRAK2) was 0%. For the same molecule, the “%Inh” value (DYRK1A) was 0%, the “%Inh” value (DYRK1B) was 19% and the “%Inh” value (DYRK2) was 19%. The “%Inh” value (EGFR) was 37%, the “%Inh” value (EIF2AK1) was 44% and the “%Inh” value (EPHA1) was 99%. The “%Inh” value (EPHA2) was 92.9%, the “%Inh” value (EPHA3) was 71% and the “%Inh” value (EPHA4) was 91.3%. The “%Inh” value (EPHA5) was 99.3% and the “%Inh” value (EPHA6) was 79%.

From PMC5540273 (PLoS ONE, 2017)
